Results filed as inconclusive are left out. A call without a number means that no potency is given here. Active and inactive are the calls of the source. The call rests on the fitted dose curve; in most records, active means well fitted inhibition curve with a large enough effect; inconclusive means small, poorly fitted or top-dose-only effect; inactive means flat fitted curve, though single readings scatter.
Each molecule was assayed against Voltage-gated inwardly rectifying potassium channel KCNH2 (Homo sapiens) (UniProt Q12809) (assay: qHTS Assay for Small Molecule Inhibitors of the Human hERG Channel Activity (AID 588834;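 further: lower thallium flux fluorescence means stronger hERG block; nearly all actives have a fitted effect of over 50% in size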)). Conditions: U2OS BacMam hERG, FluxOR thallium flux fluorescence; series mostly up to 46.1 µM.
Voltage-gated inwardly rectifying potassium channel KCNH2 (Homo sapiens), sequence (Q12809 whole entry, looked up): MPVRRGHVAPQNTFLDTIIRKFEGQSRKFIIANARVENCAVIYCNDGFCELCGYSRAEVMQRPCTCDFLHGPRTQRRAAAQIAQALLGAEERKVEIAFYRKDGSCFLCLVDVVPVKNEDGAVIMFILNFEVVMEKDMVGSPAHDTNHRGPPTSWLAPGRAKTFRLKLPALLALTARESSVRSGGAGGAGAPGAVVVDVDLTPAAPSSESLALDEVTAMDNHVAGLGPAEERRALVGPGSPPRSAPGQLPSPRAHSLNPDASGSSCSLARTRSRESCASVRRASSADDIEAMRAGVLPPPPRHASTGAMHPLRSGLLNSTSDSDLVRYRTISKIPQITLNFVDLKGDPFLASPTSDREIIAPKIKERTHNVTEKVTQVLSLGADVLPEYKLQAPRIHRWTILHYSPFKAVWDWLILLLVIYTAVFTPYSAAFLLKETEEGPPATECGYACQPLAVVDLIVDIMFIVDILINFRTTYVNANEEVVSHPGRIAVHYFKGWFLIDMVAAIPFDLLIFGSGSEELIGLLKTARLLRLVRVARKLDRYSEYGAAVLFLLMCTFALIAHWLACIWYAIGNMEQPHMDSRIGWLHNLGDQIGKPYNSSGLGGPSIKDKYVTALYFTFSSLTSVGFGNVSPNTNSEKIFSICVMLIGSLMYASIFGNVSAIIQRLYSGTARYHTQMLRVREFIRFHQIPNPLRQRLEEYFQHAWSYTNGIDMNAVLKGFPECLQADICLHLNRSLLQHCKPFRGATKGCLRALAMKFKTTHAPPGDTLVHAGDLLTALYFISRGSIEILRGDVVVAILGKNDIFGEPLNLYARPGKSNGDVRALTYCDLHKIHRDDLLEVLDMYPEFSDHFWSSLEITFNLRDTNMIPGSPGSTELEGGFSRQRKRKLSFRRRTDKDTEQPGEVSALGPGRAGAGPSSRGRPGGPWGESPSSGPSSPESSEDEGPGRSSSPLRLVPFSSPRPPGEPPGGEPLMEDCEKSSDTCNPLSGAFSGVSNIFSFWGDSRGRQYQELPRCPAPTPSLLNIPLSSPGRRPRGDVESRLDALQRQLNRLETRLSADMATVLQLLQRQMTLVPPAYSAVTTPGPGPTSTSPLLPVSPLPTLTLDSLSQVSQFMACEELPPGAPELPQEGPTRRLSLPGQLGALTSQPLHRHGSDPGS
In short: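 Concentration-response qHTS measuring drop in thallium-sensitive dye signal. U2OS cells carrying BacMam hERG; compound exposure ~10 min, then stimulation buffer and 2 min read at 1 sec intervals.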
For `NC(=O)OC[C@@H]1[C@H](NC(=O)/C(=N\OCC(=O)O)c2csc(N)n2)C(=O)N1S(=O)(=O)O`, the Potency was “inactive”. In the case of `COC(=O)c1ccccc1O`, the Potency is reported as “inactive”. With `Cc1cc(O)c2c(c1)O[C@@]1(C)CC[C@H]3C(C)(C)CCCC34CO[C@@H]2[C@H]41` (stereo partly drawn) the Potency was “inactive”. With `C=O` the Potency was “inactive”. In the case of `CN(CCO)CC(O)Cn1cnc2c1c(=O)n(C)c(=O)n2C` (stereo not drawn) (tested in a mixture with another compound), the Potency is reported as “inactive”. For `COc1cc2c(cc1OC)[C@@H](c1ccccc1)CN(C)CC2`, the Potency was “inactive”. With `CCN(CC)CCOCCOC(=O)C(CC)(CC)c1ccccc1` the Potency was 14.1 µM (active). For `CC1(C)S[C@@H]2[C@H](N3C(=O)C(c4ccccc4)NC3(C)C)C(=O)N2[C@H]1C(=O)O` (stereo partly drawn), the Potency was “inactive”. `CC(C)C[C@H](NC(=O)[C@@H](COC(C)(C)C)NC(=O)[C@H](Cc1ccc(O)cc1)NC(=O)[C@H](CO)NC(=O)[C@H](Cc1c[nH]c2ccccc12)NC(=O)[C@H](Cc1cnc[nH]1)NC(=O)[C@@H]1CCC(=O)N1)C(=O)N[C@@H](CCCN=C(N)N)C(=O)N1CCC[C@H]1C(=O)NNC(N)=O` was tested, and the Potency was “inactive”. In the case of `Nc1nc2c(c(=O)[nH]1)N(C=O)C(CNc1ccc(C(=O)N[C@@H](CCC(=O)O)C(=O)O)cc1)CN2` (stereo partly drawn), the Potency is reported as “inactive”. In the case of `CN1CCN(C(c2ccccc2)c2ccc(Cl)cc2)CC1` (stereo not drawn), the Potency is reported as 5.62 µM (active). With `ClC(Cl)Cl` the Potency was “inactive”. In the case of `CC/C=C\C/C=C\C/C=C\CCCCCCCC(=O)O`, the Potency is reported as “inactive”. In the case of `CC1(C)[C@@H]2CC[C@@]1(C)[C@H](OC(=O)CSC#N)C2`, the Potency is reported as “inactive”. `CCCCC(=O)O[C@H]1CC[C@H]2[C@@H]3CCc4cc(O)ccc4[C@H]3CC[C@]12C` was tested, and the Potency was “inactive”. With `CC1=C(/C=C/C(C)=C/C=C/C(C)=C/C=C/C=C(C)/C=C/C=C(C)/C=C/C2=C(C)C[C@@H](O)CC2(C)C)C(C)(C)C[C@H](O)C1` the Potency was “inactive”. With `C[C@H]1O[C@@H](O[C@H]2[C@@H](O)C[C@H](O[C@H]3[C@@H](O)C[C@H](O[C@H]4CC[C@@]5(C)[C@H](CC[C@@H]6[C@@H]5C[C@@H](O)[C@]5(C)[C@@H](C7=CC(=O)OC7)CC[C@]65O)C4)O[C@@H]3C)O[C@@H]2C)C[C@H](O)[C@@H]1O` the Potency was “inactive”. For `C[C@]12CC[C@@H]3c4ccc(O)cc4CC[C@H]3[C@@H]1CC[C@@H]2OP(=O)(O)O`, the Potency was “inactive”.
Potency means the concentration at half of the fitted maximal effect.
